# Test results: the supplement of paper PMC10849652
# Targets with a hit are over-represented here; the source holds about 8,800 in all. About 0.5% of all pairs of compound and target were hits. Values without a mark were called inactive.
# How the values were obtained:
# Experiment in all cases: log2 fold change, soluble protein after heating vs DMSO (PISA); higher = thermal stabilisation; K562 lysate, 10 uM; active = over 0.2 and 3.5 SD of the protein, either way, in both replicates (recomputed)
# lapatinib = compound: CS(=O)(=O)CCNCc1ccc(-c2ccc3ncnc(Nc4ccc(OCc5cccc(F)c5)c(Cl)c4)c3c2)o1 [lapatinib]
# Procedure, shortened: (§1)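 K562 pellets were dounce-homogenised in PBS pH 7.4 with 1 mM MgCl2, and the crude extract at 1 mg/mL protein was treated with 10 μM compound for 30 min. Aliquots were heated for 3 min across 48°C-58°C, pooled, and brought to 0.5% NP-40 at 4°C; soluble protein was the supernatant after 21,000xg for 90 min. Soluble protein was quantified by TMTpro 16plex LC-MS/MS with channel sums equalised, and reported as log2 fold change in thermal stability against DMSO controls, with values from duplicates.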
# pictilisib = compound: CS(=O)(=O)N1CCN(Cc2cc3nc(-c4cccc5[nH]ncc45)nc(N4CCOCC4)c3s2)CC1 [pictilisib]
# Procedure, shortened: as §1
# crizotinib = compound: C[C@@H](Oc1cc(-c2cnn(C3CCNCC3)c2)cnc1N)c1c(Cl)ccc(F)c1Cl [crizotinib]
# Procedure, shortened: as §1
# [1] = compound: C[C@H](C1=CC=C(C=C1)C(=O)NC2=C3C=CNC3=NC=C2)N
# Procedure, shortened: as §1
# duvelisib = compound: C[C@H](Nc1ncnc2nc[nH]c12)c1cc2cccc(Cl)c2c(=O)n1-c1ccccc1 [duvelisib]
# Procedure, shortened: as §1
# gandotinib = compound: Cc1cc(Nc2cc(CN3CCOCC3)c3nc(C)c(Cc4ccc(Cl)cc4F)n3n2)n[nH]1 [gandotinib]
# Procedure, shortened: as §1
# tozasertib = compound: Cc1cc(Nc2cc(N3CCN(C)CC3)nc(Sc3ccc(NC(=O)C4CC4)cc3)n2)n[nH]1 [tozasertib]
# Procedure, shortened: as §1
# doramapimod = compound: Cc1ccc(-n2nc(C(C)(C)C)cc2NC(=O)Nc2ccc(OCCN3CCOCC3)c3ccccc23)cc1 [doramapimod]
# Procedure, shortened: as §1
# bafetinib = compound: Cc1ccc(NC(=O)c2ccc(CN3CC[C@H](N(C)C)C3)c(C(F)(F)F)c2)cc1Nc1nccc(-c2cncnc2)n1 [bafetinib]
# Procedure, shortened: as §1
# [2] = compound: Cc1cccc(CC(=O)N2CCc3c2ccc(-c2cn(C)c4ncnc(N)c24)c3F)n1
# Procedure, shortened: as §1
# nilotinib = compound: Cc1cn(-c2cc(NC(=O)c3ccc(C)c(Nc4nccc(-c5cccnc5)n4)c3)cc(C(F)(F)F)c2)cn1 [nilotinib]
# Procedure, shortened: as §1
# [3] = compound: Cc1nc(Nc2n[nH]c3c2CN(C(=O)N[C@H](CN(C)C)c2ccccc2)C3(C)C)c2sccc2n1
# Procedure, shortened: as §1
# dasatinib = compound: Cc1nc(Nc2ncc(C(=O)Nc3c(C)cccc3Cl)s2)cc(N2CCN(CCO)CC2)n1 [dasatinib]
# Procedure, shortened: as §1
# [4] = compound: Cc1ncc(-c2ccnc(Nc3ccc(S(C)(=O)=O)cc3)n2)n1C(C)C
# Procedure, shortened: as §1
# [5] = compound: Cn1cc(-c2ccc3c(c2)CCN3C(=O)Cc2cccc(C(F)(F)F)c2)c2c(N)ncnc21
# Procedure, shortened: as §1
# quisinostat = compound: Cn1cc(CNCC2CCN(c3ncc(C(=O)NO)cn3)CC2)c2ccccc21 [quisinostat]
# Procedure, shortened: as §1
# tipifarnib = compound: Cn1cncc1[C@@](N)(c1ccc(Cl)cc1)c1ccc2c(c1)c(-c1cccc(Cl)c1)cc(=O)n2C [tipifarnib]
# Procedure, shortened: as §1
# [6] = compound: NC(=O)Nc1cc(-c2cccc(F)c2)sc1C(=O)N[C@H]1CCCNC1
# Procedure, shortened: as §1
# [7] = compound: NC(=O)c1cnc(N[C@@H]2CCCC[C@@H]2N)nc1Nc1cccc(-n2nccn2)c1
# Procedure, shortened: as §1
# [8] = compound: NC1(c2ccc(-c3nc4ccn5c(=O)[nH]nc5c4cc3-c3ccccc3)cc2)CCC1
# Procedure, shortened: as §1
# UniProt Q9NRW3, sequence (Q9NRW3 whole entry, looked up): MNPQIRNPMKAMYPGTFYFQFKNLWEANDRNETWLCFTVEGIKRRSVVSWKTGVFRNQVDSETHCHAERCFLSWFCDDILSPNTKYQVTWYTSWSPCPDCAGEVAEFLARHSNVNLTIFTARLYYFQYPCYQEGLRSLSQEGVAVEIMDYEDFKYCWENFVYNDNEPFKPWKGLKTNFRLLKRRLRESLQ
# UniProt P28288, sequence (P28288 whole entry, looked up): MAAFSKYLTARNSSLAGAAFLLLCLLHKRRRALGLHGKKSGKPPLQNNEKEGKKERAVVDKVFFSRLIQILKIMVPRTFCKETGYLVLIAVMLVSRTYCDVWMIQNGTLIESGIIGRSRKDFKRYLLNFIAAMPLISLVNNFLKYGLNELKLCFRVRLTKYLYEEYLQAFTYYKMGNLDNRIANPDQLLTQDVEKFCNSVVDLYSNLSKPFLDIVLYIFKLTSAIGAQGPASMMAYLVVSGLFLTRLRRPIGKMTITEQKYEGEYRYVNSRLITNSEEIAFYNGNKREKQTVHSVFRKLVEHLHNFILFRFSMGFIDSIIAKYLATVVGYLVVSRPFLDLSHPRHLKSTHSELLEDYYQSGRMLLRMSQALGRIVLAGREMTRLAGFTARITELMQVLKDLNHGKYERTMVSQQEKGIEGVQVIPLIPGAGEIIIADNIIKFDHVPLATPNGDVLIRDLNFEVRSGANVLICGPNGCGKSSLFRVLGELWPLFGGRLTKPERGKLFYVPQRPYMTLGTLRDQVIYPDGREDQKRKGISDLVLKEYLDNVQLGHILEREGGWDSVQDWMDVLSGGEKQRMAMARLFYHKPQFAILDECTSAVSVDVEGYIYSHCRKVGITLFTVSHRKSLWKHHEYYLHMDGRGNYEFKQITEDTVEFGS
# UniProt Q01432, sequence (Q01432 whole entry, looked up): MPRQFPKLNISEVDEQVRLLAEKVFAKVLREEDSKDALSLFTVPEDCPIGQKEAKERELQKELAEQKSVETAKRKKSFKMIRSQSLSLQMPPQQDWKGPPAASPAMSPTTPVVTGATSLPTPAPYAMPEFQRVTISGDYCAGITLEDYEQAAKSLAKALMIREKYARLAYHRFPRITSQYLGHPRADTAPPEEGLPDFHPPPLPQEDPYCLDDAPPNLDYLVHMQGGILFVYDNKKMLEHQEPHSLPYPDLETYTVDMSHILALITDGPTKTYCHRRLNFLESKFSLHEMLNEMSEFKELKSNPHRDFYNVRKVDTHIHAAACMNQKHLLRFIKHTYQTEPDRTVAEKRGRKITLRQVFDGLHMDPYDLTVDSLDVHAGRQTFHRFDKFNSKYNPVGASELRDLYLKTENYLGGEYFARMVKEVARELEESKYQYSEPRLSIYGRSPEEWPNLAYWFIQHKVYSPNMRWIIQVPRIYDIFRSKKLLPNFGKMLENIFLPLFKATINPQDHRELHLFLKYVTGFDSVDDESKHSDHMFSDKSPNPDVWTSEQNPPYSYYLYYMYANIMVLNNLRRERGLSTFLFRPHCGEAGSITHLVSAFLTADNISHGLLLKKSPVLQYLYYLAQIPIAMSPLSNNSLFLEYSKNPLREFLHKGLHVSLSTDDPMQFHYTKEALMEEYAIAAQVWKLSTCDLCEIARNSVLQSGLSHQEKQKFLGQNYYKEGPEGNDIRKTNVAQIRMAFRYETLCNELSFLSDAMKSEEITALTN
# UniProt Q9Y303, sequence (Q9Y303 whole entry, looked up): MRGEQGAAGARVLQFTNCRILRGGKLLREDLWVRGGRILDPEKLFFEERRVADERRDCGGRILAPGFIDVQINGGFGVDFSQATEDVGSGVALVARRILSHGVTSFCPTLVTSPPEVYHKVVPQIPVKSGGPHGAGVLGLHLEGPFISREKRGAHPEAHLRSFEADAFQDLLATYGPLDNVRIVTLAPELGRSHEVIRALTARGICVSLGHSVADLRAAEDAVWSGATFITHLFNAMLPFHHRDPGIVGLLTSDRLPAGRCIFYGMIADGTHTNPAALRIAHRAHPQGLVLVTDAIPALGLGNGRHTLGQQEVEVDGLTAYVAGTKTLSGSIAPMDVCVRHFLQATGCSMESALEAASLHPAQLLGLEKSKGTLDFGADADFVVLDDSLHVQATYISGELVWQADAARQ
# UniProt Q13155, sequence (Q13155 whole entry, looked up): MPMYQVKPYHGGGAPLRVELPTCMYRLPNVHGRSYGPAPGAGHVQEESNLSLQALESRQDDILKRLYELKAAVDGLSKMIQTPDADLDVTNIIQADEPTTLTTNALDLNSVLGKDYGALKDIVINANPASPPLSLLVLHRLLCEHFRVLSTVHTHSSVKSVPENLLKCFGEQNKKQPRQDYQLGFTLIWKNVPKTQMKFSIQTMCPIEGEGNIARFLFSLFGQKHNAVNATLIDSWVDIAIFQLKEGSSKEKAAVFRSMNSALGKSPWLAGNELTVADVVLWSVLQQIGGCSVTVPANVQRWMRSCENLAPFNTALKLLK
# UniProt Q96GS6, sequence (Q96GS6 whole entry, looked up): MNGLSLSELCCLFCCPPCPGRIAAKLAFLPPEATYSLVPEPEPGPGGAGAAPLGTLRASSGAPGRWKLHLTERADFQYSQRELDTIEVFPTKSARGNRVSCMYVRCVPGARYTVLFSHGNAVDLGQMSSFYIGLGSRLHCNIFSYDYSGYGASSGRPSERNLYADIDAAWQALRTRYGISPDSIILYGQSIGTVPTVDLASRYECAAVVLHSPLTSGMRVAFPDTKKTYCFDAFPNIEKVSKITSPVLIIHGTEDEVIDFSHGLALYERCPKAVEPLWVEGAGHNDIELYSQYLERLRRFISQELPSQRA
# UniProt P27695, sequence (P27695 whole entry, looked up): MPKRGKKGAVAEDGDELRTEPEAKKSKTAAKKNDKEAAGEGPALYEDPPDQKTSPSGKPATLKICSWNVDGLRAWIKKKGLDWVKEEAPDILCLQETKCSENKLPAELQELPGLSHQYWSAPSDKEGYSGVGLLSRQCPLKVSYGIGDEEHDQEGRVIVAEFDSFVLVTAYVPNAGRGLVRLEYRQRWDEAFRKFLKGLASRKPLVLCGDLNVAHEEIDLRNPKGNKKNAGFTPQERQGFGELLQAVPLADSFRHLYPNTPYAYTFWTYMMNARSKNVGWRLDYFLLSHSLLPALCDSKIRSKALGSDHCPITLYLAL
# UniProt P35611, sequence (P35611 whole entry, looked up): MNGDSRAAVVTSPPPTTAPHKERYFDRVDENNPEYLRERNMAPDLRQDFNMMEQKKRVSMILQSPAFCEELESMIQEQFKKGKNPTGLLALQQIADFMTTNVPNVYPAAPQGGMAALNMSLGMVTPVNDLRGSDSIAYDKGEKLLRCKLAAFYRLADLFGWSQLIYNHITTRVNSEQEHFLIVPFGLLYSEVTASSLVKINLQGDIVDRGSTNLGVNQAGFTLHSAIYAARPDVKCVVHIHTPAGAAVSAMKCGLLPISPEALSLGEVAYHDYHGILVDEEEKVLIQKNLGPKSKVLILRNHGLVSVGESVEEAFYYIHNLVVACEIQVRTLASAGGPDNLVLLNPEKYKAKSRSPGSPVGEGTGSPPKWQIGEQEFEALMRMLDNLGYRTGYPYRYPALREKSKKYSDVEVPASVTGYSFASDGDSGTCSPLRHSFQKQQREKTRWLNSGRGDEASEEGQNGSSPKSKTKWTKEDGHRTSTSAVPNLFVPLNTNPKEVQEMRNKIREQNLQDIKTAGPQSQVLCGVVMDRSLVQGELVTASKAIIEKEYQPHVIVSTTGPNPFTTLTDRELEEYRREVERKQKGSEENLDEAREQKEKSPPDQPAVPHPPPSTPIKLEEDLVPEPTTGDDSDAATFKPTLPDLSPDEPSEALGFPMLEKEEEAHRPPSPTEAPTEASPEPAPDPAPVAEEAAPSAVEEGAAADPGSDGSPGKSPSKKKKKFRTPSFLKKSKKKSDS
# UniProt O00170, sequence (O00170 whole entry, looked up): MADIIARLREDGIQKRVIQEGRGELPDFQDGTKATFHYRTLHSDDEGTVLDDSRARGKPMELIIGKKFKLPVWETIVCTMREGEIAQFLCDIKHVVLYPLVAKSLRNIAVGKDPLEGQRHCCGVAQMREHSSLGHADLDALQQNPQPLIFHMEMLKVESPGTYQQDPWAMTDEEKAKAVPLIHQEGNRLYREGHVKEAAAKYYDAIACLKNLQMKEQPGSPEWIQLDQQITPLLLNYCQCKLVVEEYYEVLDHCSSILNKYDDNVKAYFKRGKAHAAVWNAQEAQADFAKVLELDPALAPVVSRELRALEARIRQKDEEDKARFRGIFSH
# UniProt P27144, sequence (P27144 whole entry, looked up): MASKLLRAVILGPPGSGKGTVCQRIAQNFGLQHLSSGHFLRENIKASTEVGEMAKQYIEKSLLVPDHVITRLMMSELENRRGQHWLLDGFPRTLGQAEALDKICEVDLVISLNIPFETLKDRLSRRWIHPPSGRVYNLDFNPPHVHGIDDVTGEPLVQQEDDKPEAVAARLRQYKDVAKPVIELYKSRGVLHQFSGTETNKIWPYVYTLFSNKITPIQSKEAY
# UniProt P51649, sequence (P51649 whole entry, looked up): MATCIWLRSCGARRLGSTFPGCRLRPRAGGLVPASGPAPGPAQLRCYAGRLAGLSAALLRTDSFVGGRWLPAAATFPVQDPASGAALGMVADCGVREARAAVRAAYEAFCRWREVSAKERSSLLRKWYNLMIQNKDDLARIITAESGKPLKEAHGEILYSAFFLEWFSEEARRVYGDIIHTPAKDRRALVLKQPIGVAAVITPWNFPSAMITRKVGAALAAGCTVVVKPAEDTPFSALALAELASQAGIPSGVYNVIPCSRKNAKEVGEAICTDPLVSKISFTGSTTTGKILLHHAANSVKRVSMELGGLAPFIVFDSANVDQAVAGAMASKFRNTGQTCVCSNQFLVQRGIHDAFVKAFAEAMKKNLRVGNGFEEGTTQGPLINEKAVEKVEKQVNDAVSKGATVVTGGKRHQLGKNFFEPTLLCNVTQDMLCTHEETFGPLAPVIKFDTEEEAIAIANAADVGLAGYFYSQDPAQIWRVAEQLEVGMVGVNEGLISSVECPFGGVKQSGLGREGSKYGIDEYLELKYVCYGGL
Target,log2 fold change (lapatinib),log2 fold change (pictilisib),log2 fold change (crizotinib),log2 fold change [1],log2 fold change (duvelisib),log2 fold change (gandotinib),log2 fold change (tozasertib),log2 fold change (doramapimod),log2 fold change (bafetinib),log2 fold change [2],log2 fold change (nilotinib),log2 fold change [3],log2 fold change (dasatinib),log2 fold change [4],log2 fold change [5],log2 fold change (quisinostat),log2 fold change (tipifarnib),log2 fold change [6],log2 fold change [7],log2 fold change [8]
APOBEC3C (UniProt Q9NRW3),0.011,0.033,-0.09,-0.058,0.021,0.066,-0.055,0.1,-0.023,0.153,0.082,-0.014,-0.005,0,0.042,-0.144,-0.024,-0.067,-0.001,0.028
ASB6 (UniProt Q9NWX5),-0.04,-0.029,0.01,0.093,0.008,-0.065,-0.159,0.004,-0.055,-0.028,-0.024,0.01,0.01,0.029,-0.025,-0.002,0.041,-0.01,0.016,0.08
APEX1 (UniProt P27695),0.022,0.039,-0.01,0.352 (active),-0.025,-0.042,-0.029,-0.045,0.106,-0.067,0.045,-0.037,0.002,-0.027,0.018,0.016,0.001,0.021,-0.011,-0.008
AMPD3 isoform 4 (UniProt Q01432),0.037,-0.015,0.014,0.109,-0.053,-0.057,0.001,0.002,-0.002,-0.047,-0.002,0.027,0.014,-0.021,-0.013,0.038,0.032,-0.012,-0.017,0.012
ALDH5A1 isoform 2 (UniProt P51649),-0.012,-0.049,-0.044,0,-0.056,-0.059,0.005,-0.011,0.008,-0.035,0.003,-0.019,-0.005,-0.015,-0.003,0.028,-0.063,0.04,0.004,-0.023
AIP (UniProt O00170),-0.004,-0.026,0.021,0.41 (active),-0.031,-0.019,-0.012,-0.022,0.055,-0.043,0.024,-0.001,0.018,0.028,0.008,0.007,0.027,-0.011,-0.016,0.024
AK4 (UniProt P27144),-0.003,-0.033,0.028,-0.027,0.014,-0.019,0.052,0.03,-0.024,0.012,-0.006,0.003,-0.04,0.042,0.04,-0.012,0.001,0.018,-0.023,-0.012
ARAF (UniProt P10398),-0.019,0.011,-0.041,-0.045,-0.025,-0.077,-0.007,0.006,-0.047,-0.031,-0.005,0.018,0.16,0.022,0.02,-0.069,-0.023,0.011,0.018,-0.012
ADD1 isoform 3 (UniProt P35611),-0.017,0.003,0.014,-0.011,0.014,-0.001,-0.002,0.002,0.002,-0.019,0.027,-0.005,0.007,-0.017,-0.012,-0.016,0.019,0.007,-0.015,0.011
AP3D1 isoform 5 (UniProt O14617),0.008,0.01,-0.02,-0.061,0.023,0.05,0.019,0.059,-0.042,0.081,-0.001,0.018,-0.043,0.002,0.003,-0.002,-0.002,0.016,-0.007,0.03
ABCD3 (UniProt P28288),0.179,-0.019,-0.063,0.014,0.019,0.079,0.098,-0.002,0.027,-0.006,0.019,0.093,-0.063,-0.184,0.031,0.074,-0.025,0.016,-0.054,0.087
ABHD17A isoform 2 (UniProt Q96GS6),-0.034,-0.044,0.017,-0.074,0.01,0.139,0.019,0.044,0.019,0.065,0.062,0.038,-0.141,0.096,0.017,-0.09,0.097,-0.007,0.008,0.007
AMDHD2 isoform 3 (UniProt Q9Y303),0.014,-0.081,0.025,0.006,-0.043,0.008,-0.013,0.003,0.093,0.009,0.011,-0.076,-0.043,-0.027,0.026,0.035,0.01,-0.011,-0.022,0.002
AIMP2 (UniProt Q13155),-0.006,0.015,-0.047,0.05,-0.018,-0.12,0.041,0.029,-0.03,-0.032,0.015,-0.015,-0.048,-0.002,-0.007,-0.009,-0.003,0.045,-0.012,-0.007
ABHD12 isoform 2 (UniProt Q8N2K0),-0.006,-0.069,-0.04,0.078,-0.057,-0.095,0.06,0.04,0.062,-0.063,0.005,-0.004,0.028,0.058,-0.068,0.044,-0.077,-0.025,-0.02,0.019
